# Measured values published in the supplement of paper PMC8253809.
# Values joined by “and” are separate entries in the source; they are usually repeats but may differ in a detail not shown here. Equal entries are not always repeated.
# How the values were obtained:
# Assay in all cases: growth inhibition (% activity, log2 RLU normalised to DMSO / staurosporine); higher = more growth inhibition
# Details in all cases: 33 µM
# DIPGX29 = system: DIPGX29 (H3.3 K27M diffuse intrinsic pontine glioma line)
# In short: (§1)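 Approved drugs, at a single final concentration of about 33 μM, were applied in triplicate to pHGG cell lines and H9-derived neural stem cells for 7 days at 37 °C, 5% CO2. The growth-inhibition value is the replicate median of log2-transformed CellTiter-Glo luminescence normalised per plate to % activity between solvent and positive control wells.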
# DIPGX37 = system: DIPGX37 (H3.3 K27M diffuse intrinsic pontine glioma line)
# In short: as §1
# DIPGX7 = system: DIPGX7 (H3.3 K27M diffuse intrinsic pontine glioma line)
# In short: as §1
# DIPGX9 = system: DIPGX9 (diffuse intrinsic pontine glioma line)
# In short: as §1
# HGGX39 = system: HGGX39 (paediatric high-grade glioma line)
# In short: as §1
# HGGX6 = system: HGGX6 (H3.3 G34R paediatric high-grade glioma line)
# In short: as §1
# HNSC = system: HNSC
# In short: as §1
# SUDIPGIV = system: SUDIPGIV (diffuse intrinsic pontine glioma line)
# In short: as §1
# SUDIPGVI = system: SUDIPGVI (diffuse intrinsic pontine glioma line)
# In short: as §1
# SUDIPGXIII = system: SUDIPGXIII (diffuse intrinsic pontine glioma line)
# In short: as §1
Structure (SMILES),growth inhibition (DIPGX29),growth inhibition (DIPGX37),growth inhibition (DIPGX7),growth inhibition (DIPGX9),growth inhibition (HGGX39),growth inhibition (HGGX6),growth inhibition (HNSC),growth inhibition (SUDIPGIV),growth inhibition (SUDIPGVI),growth inhibition (SUDIPGXIII)
CC(C)(Sc1cc(C(C)(C)C)c(O)c(C(C)(C)C)c1)Sc1cc(C(C)(C)C)c(O)c(C(C)(C)C)c1,-2%,-0.535%,-0.766%,-0.47%,-0.682%,-1.24%,1.54%,-1.38%,-2.9%,1.85%
COc1ccc(-c2nc3ccc(C4=NNC(=O)CC4C)cc3[nH]2)cc1 (stereo not given),0.372%,2.28%,1.98%,1.28%,3.99%,2.72%,3%,5.46%,-4.45%,0.884%
NC(=O)Cc1cccc(C(=O)c2ccccc2)c1N,-1.79%,-2.49%,-1.26%,-0.361%,-1.73%,0.913%,-2.2%,-3.13%,-0.113%,0.258%
O=S(=O)(O)CCS,-1.06%,0.485%,-0.101%,0.715%,-0.445%,-1.07%,0.589%,-0.0759%,1.78%,-0.97%
CN1CCCCC1CCN1c2ccccc2Sc2ccc([S+](C)[O-])cc21 (stereo not given),-1.62%,1.07%,-1.12%,-0.108%,-0.329%,-0.926%,1.22%,-1.02%,-0.796%,1.03%
CC(C)NCC(O)c1cc(O)cc(O)c1 (stereo not given),-0.101%,1.67%,1.75%,1.82%,2.87%,-1.68%,27.3%,2.27%,-0.181%,-0.215%
CN(C)CCCN1c2ccccc2CCc2ccc(Cl)cc21,0.798%,0.768%,0.947%,2.88%,7.81%,0.658%,8.46%,7.66%,3.07%,3.28%
CC(=O)O[C@]1(C(C)=O)CC[C@H]2[C@@H]3C[C@H](C)C4=CC(=O)CC[C@]4(C)[C@H]3CC[C@@]21C,-3.25%,0.463%,-0.594%,-0.287%,-4.12%,-0.715%,31.3%,-4.85%,-6.53%,4.79%
Nc1nc(N)c2nc(-c3ccccc3)c(N)nc2n1,5.33%,1.67%,1.42%,1.23%,3.58%,1.3%,3.87%,3.03%,5.65%,0.714%
O=C([O-])[C@H](O)[C@@H](O)[C@H](O)[C@H](O)CO.[Na+],0.856%,4.24%,2.56%,1.18%,1.7%,0.0619%,3.09%,1.5%,2.94%,-0.611%
CCC(=O)O[C@@H](O[P@](=O)(CCCCc1ccccc1)CC(=O)N1C[C@H](C2CCCCC2)C[C@H]1C(=O)O)C(C)C,1.88%,3.74%,2.4%,1.15%,2.87%,2.08%,2.72%,1.26%,3.21%,-1.04%
COC(=O)N[C@H](C(=O)N[C@@H](Cc1ccccc1)[C@@H](O)CN(Cc1ccc(-c2ccccn2)cc1)NC(=O)[C@@H](NC(=O)OC)C(C)(C)C)C(C)(C)C,-2.79%,-2.21%,1.19%,-1.97%,-2.26%,-3.15%,-5.7%,-0.315%,-14.4%,0.413%
O=C(N/N=C/c1ccc([N+](=O)[O-])o1)c1ccc(O)cc1,6.1%,2.69%,4.79%,5.76%,11%,4.58%,17.4%,18.5%,13.9%,2.98%
CC[C@H]1OC(=O)[C@H](C)[C@@H](O[C@H]2C[C@@](C)(OC)[C@@H](O)[C@H](C)O2)[C@H](C)[C@@H](O[C@@H]2O[C@H](C)C[C@H](N(C)C)[C@H]2O)[C@](C)(O)C[C@@H](C)CN(C)[C@H](C)[C@@H](O)[C@]1(C)O,2.6% and 0.58%,0.972% and 0.639%,2.78% and -0.0129%,0.764% and 1.25%,1.94% and 0.554%,0.417% and 2.15%,-0.827% and -1.61%,-0.232% and -0.687%,-6.26% and 1.06%,1.93% and -0.434%
COc1cc2ncnc(Nc3ccc(F)c(Cl)c3)c2cc1OCCCN1CCOCC1,3.09%,-0.0268%,1.03%,-0.279%,1.46%,4.13%,-1.23%,-5.34%,-6.03%,0.759%
O=c1c(-c2ccc(O)cc2)coc2cc(O)cc(O)c12,0.891%,2.29%,2.16%,4.34%,4.09%,2.54%,3.99%,-1.2%,0.172%,-2.36%
N=C(N=C(N)N)N1CCOCC1,0.894%,3.09%,0.853%,1.87%,2.32%,0.804%,0.723%,-0.801%,2.92%,-0.103%
O=c1[nH]c(=O)n([C@H]2C[C@H](O)[C@@H](CO)O2)cc1C(F)(F)F,-1.08%,0.535%,-1.11%,5.19%,8.23%,-0.706%,57.7%,13.1%,-3.24%,2.3%
CCCNC(C)C(=O)Nc1c(C)csc1C(=O)OC (stereo not given),0.453%,0.894%,1.5%,-0.444%,3.43%,1.44%,5.64%,0.331%,2.98%,-0.525%

Structure (SMILES),growth inhibition (DIPGX29),growth inhibition (DIPGX37),growth inhibition (DIPGX7),growth inhibition (DIPGX9),growth inhibition (HGGX39),growth inhibition (HGGX6),growth inhibition (HNSC),growth inhibition (SUDIPGIV),growth inhibition (SUDIPGVI),growth inhibition (SUDIPGXIII)
Cc1cn(-c2cc(NC(=O)c3ccc(C)c(Nc4nccc(-c5cccnc5)n4)c3)cc(C(F)(F)F)c2)cn1,2.27%,3.07%,4.89%,1.74%,3.66%,2.75%,4.26%,1.93%,2.31%,-2.01%
C[C@]12CCC(=O)C=C1CC[C@@H]1[C@@H]2[C@@H](O)C[C@@]2(C)[C@H]1CC[C@]2(O)C(=O)CO,1.76%,3.35%,0.297%,4.32%,3.81%,2.56%,-1.17%,-0.15%,3.46%,0.475%
CCC1(c2ccccc2)C(=O)NCNC1=O,-1.25%,0.454%,0.246%,-0.432%,2.69%,-0.575%,3.35%,-1.41%,0.425%,0.0763%
CC(=O)OCC(=O)[C@@]12OC(C)(C)O[C@@H]1C[C@H]1[C@@H]3C[C@H](F)C4=CC(=O)C=C[C@]4(C)[C@@]3(F)[C@@H](O)C[C@@]12C,0.7%,2.1%,-1.12%,3.42%,2.3%,-0.607%,5.54%,-2.88%,0.11%,2.76%
CC(c1cc2ccccc2s1)N(O)C(N)=O (stereo not given),0.492%,-0.829%,0.715%,-0.313%,-0.313%,-1.42%,-0.145%,-2.98%,-1.81%,0.685%
COc1cc2c(cc1OC)C(=O)C(CC1CCN(Cc3ccccc3)CC1)C2 (stereo not given),4.4%,-6.1%,3.13%,-1.15%,-1.59%,0.576%,9.45%,-1.23%,-7.35%,-4.73%
CN1CCC(OC(c2ccccc2)c2ccccc2)CC1,1.96%,3.9%,1.96%,0.713%,4.23%,2.61%,2.96%,1.77%,3.73%,-1.75%
CCCCCCCCCCCCCCCC(=O)O[C@@H]1[C@@H](O)[C@@H](O)[C@@H]([C@H](NC(=O)[C@@H]2C[C@@H](CCC)CN2C)[C@H](C)Cl)O[C@@H]1SC,0.38%,-0.882%,0.64%,-0.0578%,2.42%,2.01%,-1.46%,1.12%,0.759%,-0.501%
CCOC(CN1CCN(CC(C)C(=O)c2ccccc2)CC1)c1ccccc1 (stereo not given),-0.933%,-1.59%,-1.24%,-0.121%,2.63%,1.64%,-3.21%,-1.87%,-0.901%,13.1%
Cc1ncc(C[n+]2csc(CCO)c2C)c(N)n1,0.631%,-0.256%,-1.44%,0.746%,1.92%,1.62%,-1.01%,-0.371%,0.498%,0.53%
N[C@H](C(=O)O)[C@H](O)c1ccc(O)c(O)c1,-1.91%,-2.48%,-1.18%,-0.989%,-1.97%,-1.74%,-3.73%,-1.1%,-1.43%,-4.54%
CC1=NN(c2ccccc2)C(=O)C1,-3.36%,-1.06%,-0.361%,-0.407%,-0.249%,-3.17%,-4.84%,1.69%,-1.55%,-0.303%
CN1CCN(c2c(F)cc3c(=O)c(C(=O)O)cn(CCF)c3c2F)CC1,1.06%,4.17%,2.04%,2.14%,2.42%,-0.149%,5.69%,2.18%,2.45%,-2.39%
CCn1cc(C(=O)O)c(=O)c2cnc(N3CCCC3)nc21,-2.15%,-2.01%,-0.632%,-0.749%,-1.43%,0.0128%,-2.86%,-0.463%,-0.722%,-2.7%
COc1cccc2c1C(=O)c1c(O)c3c(c(O)c1C2=O)C[C@@](O)(C(C)=O)C[C@@H]3O[C@H]1C[C@H](N)[C@H](O)[C@H](C)O1,55.5%,56.5%,54.9%,43.6%,53%,56.3%,62.2%,57.2%,46.8%,66.3%
CCCCCCCCCC(=O)NC1C(Oc2c3cc4cc2Oc2ccc(cc2Cl)C(OC2OC(CO)C(O)C(O)C2NC(C)=O)C2NC(=O)C(NC(=O)C4NC(=O)C4NC(=O)C(Cc5ccc(c(Cl)c5)O3)NC(=O)C(N)c3ccc(O)c(c3)Oc3cc(O)cc4c3)c3ccc(O)c(c3)-c3c(OC4OC(CO)C(O)C(O)C4O)cc(O)cc3C(C(=O)O)NC2=O)OC(CO)C(O)C1O (stereo not given),-0.31%,0.115%,0.155%,0.4%,-1.12%,-0.793%,0.958%,-1.1%,0.462%,2.06%
CNCCCC12CCC(c3ccccc31)c1ccccc12,-1.06%,-0.189%,1.34%,-1.84%,-0.798%,-0.808%,27.6%,-1.99%,-4.58%,0.908%
CC(=O)OCC(=O)[C@@]1(O)CC[C@H]2[C@@H]3CCC4=CC(=O)CC[C@]4(C)[C@H]3C(=O)C[C@@]21C,-5.36%,-1.7%,-1.09%,-3.1%,-6.61%,-4.47%,6.87%,-5.64%,-7.69%,-0.171%
